Holding throughout (assay): DAPPL (digital affinity profiling via proximity ligation, sequencing); 10 mM Tris-HCl pH 7.5, 50 mM NaCl, 1 mM DTT, 4% glycerol, room temperature, 30 min; GST-TFs on glutathione beads, 16-mer random dsDNA library, 0.1% formaldehyde crosslink after washing; high values mean tight binding
One assay deals with T1, FEV (Homo sapiens, UniProt Q99581 1-238).
T1 sequence: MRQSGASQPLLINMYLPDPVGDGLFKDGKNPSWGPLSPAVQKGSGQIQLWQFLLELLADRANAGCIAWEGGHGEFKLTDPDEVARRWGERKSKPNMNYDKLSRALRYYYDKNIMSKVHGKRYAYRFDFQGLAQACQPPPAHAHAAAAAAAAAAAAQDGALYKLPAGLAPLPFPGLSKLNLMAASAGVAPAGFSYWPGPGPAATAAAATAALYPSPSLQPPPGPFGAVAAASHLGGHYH
The note with it: protein: recombinant; tags: N-terminal GST; dsDNA, one strand shown. A digest of the protocol: (§1)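 Pools were built from human transcription factors expressed in yeast as GST fusions, captured on glutathione beads and DNA-barcoded, along with a tag-only sample. Incubation with 200 nmole of a 16-mer random double-stranded DNA library lasted 30 min at room temperature in Tris/NaCl/DTT/glycerol buffer, and was followed by washing, 0.1% formaldehyde crosslinking, proximity ligation, PCR amplification and Illumina NextSeq500 sequencing. Binding signal is the quotient of each hexamer's read frequency for a factor and its frequency for the tag-only sample.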

A further assay concerns the target ETV5 (Homo sapiens, UniProt P41161 1-510). The note with it: protein: recombinant; tags: N-terminal GST; dsDNA, one strand shown. In short, it runs like this: as §1
For a further assay, the target named is HSF1 (Homo sapiens, UniProt Q00613 1-529). As to conditions: protein: recombinant; tags: N-terminal GST; chain copies: 3; dsDNA, one strand shown. In short, it runs like this:
as §1

A further assay concerns the target T2, SPIC (Homo sapiens, UniProt Q8N5J4 1-248).
T2 sequence: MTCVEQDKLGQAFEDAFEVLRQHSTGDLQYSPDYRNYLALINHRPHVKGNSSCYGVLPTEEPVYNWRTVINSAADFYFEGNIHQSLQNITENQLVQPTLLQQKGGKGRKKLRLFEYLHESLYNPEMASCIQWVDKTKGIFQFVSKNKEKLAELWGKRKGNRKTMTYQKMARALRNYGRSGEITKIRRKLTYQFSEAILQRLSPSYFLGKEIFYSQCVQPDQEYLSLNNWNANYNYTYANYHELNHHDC
As to conditions: protein: recombinant; tags: N-terminal GST; dsDNA, one strand shown. A digest of the protocol:
as §1

The target of another assay is ELF4 (Homo sapiens, UniProt Q99607 1-663). The note with it: protein: recombinant; tags: N-terminal GST; dsDNA, one strand shown. In short, it runs like this:
as §1

The next assay concerns the target T3, ELK4 (Homo sapiens, UniProt P28324-2 1-405).
T3 sequence: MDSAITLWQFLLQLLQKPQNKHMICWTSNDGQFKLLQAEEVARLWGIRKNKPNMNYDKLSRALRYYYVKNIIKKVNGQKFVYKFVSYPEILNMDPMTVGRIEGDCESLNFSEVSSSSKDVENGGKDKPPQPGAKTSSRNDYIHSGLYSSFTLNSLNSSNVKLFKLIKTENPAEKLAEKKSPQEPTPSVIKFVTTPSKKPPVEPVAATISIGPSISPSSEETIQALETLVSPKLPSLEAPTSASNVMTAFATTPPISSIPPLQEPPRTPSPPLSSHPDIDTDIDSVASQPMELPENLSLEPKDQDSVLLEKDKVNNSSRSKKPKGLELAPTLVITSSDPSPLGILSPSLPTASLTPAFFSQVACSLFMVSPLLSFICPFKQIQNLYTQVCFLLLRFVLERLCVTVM
As to conditions: protein: recombinant; tags: N-terminal GST; dsDNA, one strand shown. In short, it runs like this: as §1

For another assay, the target named is T4, ETV2 (Homo sapiens, UniProt O00321 1-342).
T4 sequence: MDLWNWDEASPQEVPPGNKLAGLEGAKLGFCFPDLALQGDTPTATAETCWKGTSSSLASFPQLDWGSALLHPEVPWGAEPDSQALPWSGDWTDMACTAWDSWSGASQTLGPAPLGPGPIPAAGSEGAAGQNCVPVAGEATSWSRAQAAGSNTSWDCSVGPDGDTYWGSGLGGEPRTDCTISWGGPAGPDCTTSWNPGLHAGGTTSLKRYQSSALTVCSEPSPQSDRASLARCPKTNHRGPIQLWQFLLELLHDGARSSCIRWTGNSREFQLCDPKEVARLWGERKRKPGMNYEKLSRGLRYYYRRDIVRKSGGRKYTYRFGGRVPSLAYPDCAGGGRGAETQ
The note with it: protein: recombinant; tags: N-terminal GST; dsDNA, one strand shown. In short, it runs like this:
as §1

Another assay deals with T5, ELF3 (Homo sapiens, UniProt P78545 1-371).
T5 sequence: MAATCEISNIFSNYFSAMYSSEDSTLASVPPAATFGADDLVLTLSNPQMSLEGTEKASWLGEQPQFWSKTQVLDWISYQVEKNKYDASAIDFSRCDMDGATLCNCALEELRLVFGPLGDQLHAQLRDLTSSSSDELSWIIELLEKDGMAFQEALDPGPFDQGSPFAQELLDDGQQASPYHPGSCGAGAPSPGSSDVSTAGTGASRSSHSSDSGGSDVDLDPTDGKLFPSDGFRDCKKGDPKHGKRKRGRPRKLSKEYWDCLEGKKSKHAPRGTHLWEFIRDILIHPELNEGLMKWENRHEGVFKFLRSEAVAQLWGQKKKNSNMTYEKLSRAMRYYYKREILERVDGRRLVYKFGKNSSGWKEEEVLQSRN
As to conditions: protein: recombinant; tags: N-terminal GST; dsDNA, one strand shown. A digest of the protocol:
as §1

Another assay deals with CRX (Homo sapiens, UniProt O43186 1-299). The note with it: protein: recombinant; tags: N-terminal GST; dsDNA, one strand shown. A digest of the protocol: as §1
The next assay deals with ETV1 (Homo sapiens, UniProt P50549 1-477). The note with it: protein: recombinant; tags: N-terminal GST; dsDNA, one strand shown. In short, it runs like this:
as §1

For another assay, the target named is T6, ERF (Homo sapiens, UniProt P50548 1-548).
T6 sequence: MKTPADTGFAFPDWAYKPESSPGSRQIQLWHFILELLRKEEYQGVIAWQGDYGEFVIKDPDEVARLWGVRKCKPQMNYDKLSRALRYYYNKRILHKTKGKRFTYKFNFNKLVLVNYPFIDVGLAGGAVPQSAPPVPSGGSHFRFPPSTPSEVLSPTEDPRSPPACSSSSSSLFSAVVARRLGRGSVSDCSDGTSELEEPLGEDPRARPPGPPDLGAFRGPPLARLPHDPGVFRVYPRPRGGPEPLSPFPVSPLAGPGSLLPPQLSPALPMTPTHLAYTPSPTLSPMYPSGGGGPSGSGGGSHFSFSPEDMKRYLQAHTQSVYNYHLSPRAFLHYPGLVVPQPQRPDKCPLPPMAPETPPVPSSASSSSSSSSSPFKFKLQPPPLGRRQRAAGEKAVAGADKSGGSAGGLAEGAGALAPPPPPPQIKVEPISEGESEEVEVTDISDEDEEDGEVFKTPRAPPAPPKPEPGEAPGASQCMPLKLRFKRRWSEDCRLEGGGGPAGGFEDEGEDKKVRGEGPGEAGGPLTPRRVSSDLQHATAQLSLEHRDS
The note with it: protein: recombinant; tags: N-terminal GST; dsDNA, one strand shown. In short, it runs like this: as §1

A further assay addresses T7, ETV3L (Homo sapiens, UniProt Q6ZN32 1-361).
T7 sequence: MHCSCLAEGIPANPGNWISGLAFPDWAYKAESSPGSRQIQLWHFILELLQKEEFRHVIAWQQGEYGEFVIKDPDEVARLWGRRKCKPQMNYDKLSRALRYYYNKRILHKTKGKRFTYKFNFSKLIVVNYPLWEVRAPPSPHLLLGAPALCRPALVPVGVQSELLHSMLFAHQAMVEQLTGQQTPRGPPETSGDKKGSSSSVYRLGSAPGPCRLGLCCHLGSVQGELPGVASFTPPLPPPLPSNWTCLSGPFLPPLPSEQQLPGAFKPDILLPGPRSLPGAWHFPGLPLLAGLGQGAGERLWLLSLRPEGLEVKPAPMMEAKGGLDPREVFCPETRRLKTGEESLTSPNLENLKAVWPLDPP
As to conditions: protein: recombinant; tags: N-terminal GST; dsDNA, one strand shown. A digest of the protocol: as §1

The target in a further assay is T8, ETS2 (Homo sapiens, UniProt P15036 1-469).
T8 sequence: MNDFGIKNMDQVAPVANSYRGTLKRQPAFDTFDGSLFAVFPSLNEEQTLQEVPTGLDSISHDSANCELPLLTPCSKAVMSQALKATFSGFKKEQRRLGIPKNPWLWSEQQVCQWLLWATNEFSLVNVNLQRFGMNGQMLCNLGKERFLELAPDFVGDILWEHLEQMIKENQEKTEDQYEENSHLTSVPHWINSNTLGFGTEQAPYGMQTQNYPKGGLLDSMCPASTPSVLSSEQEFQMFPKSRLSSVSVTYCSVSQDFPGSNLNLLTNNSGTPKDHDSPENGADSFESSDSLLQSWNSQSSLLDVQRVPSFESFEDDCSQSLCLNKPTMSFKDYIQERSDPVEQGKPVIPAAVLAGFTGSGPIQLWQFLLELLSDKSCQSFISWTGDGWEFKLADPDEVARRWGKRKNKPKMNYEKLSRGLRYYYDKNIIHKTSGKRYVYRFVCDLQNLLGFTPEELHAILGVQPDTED
The note with it: protein: recombinant; tags: N-terminal GST; dsDNA, one strand shown. In short, it runs like this:
as §1

A further assay concerns the target T9, SPDEF (Homo sapiens, UniProt O95238 1-335).
T9 sequence: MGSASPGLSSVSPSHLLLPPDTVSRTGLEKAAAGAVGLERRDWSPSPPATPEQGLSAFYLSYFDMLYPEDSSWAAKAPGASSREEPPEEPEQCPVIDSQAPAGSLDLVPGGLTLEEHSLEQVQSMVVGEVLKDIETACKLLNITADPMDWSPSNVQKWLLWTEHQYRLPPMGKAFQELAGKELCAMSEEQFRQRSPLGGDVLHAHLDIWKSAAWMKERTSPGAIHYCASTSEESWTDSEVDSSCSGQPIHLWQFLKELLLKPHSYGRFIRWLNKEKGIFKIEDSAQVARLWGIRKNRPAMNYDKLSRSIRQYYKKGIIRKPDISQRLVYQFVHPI
The note with it: protein: recombinant; tags: N-terminal GST; dsDNA, one strand shown. A digest of the protocol: as §1

A further assay has as its target T10, ETV7 (Homo sapiens, UniProt Q9Y603 1-341).
T10 sequence: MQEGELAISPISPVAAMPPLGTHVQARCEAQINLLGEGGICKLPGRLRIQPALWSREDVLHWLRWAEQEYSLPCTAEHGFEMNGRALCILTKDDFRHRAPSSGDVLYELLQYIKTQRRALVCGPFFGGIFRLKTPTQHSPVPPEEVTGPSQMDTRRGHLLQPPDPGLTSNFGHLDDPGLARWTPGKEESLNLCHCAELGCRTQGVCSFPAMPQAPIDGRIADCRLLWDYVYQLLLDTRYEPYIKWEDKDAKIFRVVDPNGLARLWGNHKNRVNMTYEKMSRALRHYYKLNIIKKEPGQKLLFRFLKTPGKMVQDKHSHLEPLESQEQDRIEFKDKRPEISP
As to conditions: protein: recombinant; tags: N-terminal GST; dsDNA, one strand shown. A digest of the protocol:
as §1

A further assay concerns the target T11, ELF5 (Homo sapiens, UniProt Q9UKW6-2 1-255).
T11 sequence: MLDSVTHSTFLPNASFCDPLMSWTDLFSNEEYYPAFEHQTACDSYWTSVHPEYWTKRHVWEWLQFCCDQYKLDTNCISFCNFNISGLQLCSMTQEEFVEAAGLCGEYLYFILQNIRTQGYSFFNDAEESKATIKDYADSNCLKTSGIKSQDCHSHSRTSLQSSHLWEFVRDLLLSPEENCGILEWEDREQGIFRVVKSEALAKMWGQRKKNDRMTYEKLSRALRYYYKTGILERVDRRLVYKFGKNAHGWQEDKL
The note with it: protein: recombinant; tags: N-terminal GST; dsDNA, one strand shown. In short, it runs like this: as §1

In another assay the target is T12, ETV3 (Homo sapiens, UniProt P41162-2 1-143).
T12 sequence: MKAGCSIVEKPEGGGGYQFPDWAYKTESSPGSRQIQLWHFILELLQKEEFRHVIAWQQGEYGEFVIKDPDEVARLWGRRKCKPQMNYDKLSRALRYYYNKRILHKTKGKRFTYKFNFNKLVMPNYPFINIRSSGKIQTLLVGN
As to conditions: protein: recombinant; tags: N-terminal GST; dsDNA, one strand shown. In short, it runs like this:
as §1

The next assay has as its target ETV6 (Homo sapiens, UniProt P41212 1-452). As to conditions: protein: recombinant; tags: N-terminal GST; dsDNA, one strand shown. A digest of the protocol:
as §1

This note sets out measurements from paper PMC7862700, “An all-to-all approach to the identification of sequence-specific readers for epigenetic DNA modifications on cytosine”.

ELF4, sequence (Q99607 whole entry): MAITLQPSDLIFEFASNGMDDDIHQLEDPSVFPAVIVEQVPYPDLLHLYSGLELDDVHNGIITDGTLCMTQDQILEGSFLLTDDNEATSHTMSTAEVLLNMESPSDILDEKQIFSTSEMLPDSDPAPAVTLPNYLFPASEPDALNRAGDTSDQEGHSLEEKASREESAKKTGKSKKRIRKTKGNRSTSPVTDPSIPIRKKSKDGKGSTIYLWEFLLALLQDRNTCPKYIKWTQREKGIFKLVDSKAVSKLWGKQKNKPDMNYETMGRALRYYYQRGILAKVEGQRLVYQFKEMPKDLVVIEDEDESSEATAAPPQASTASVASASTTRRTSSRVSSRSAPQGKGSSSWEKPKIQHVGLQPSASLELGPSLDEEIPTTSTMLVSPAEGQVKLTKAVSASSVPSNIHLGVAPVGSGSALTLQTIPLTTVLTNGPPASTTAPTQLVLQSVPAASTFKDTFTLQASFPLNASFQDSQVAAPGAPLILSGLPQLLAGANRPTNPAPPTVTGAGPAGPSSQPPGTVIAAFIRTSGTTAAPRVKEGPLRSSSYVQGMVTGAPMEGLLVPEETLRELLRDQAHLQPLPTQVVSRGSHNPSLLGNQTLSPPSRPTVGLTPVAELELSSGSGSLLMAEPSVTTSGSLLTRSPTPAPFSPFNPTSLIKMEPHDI
ETV1, sequence (P50549 whole entry): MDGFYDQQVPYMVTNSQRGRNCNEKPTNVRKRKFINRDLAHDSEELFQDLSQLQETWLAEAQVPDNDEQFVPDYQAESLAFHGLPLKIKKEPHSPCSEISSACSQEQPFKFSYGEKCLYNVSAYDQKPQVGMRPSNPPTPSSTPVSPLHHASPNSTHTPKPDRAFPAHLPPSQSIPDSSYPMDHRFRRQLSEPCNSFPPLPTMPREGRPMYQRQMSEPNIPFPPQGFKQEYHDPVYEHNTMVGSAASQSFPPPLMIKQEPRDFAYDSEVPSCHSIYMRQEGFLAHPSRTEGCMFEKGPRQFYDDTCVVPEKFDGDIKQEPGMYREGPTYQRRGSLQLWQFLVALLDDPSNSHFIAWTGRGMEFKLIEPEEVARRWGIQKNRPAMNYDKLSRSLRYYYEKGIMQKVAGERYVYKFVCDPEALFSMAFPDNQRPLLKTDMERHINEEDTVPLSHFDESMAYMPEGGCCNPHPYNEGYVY
HSF1, sequence (Q00613 whole entry): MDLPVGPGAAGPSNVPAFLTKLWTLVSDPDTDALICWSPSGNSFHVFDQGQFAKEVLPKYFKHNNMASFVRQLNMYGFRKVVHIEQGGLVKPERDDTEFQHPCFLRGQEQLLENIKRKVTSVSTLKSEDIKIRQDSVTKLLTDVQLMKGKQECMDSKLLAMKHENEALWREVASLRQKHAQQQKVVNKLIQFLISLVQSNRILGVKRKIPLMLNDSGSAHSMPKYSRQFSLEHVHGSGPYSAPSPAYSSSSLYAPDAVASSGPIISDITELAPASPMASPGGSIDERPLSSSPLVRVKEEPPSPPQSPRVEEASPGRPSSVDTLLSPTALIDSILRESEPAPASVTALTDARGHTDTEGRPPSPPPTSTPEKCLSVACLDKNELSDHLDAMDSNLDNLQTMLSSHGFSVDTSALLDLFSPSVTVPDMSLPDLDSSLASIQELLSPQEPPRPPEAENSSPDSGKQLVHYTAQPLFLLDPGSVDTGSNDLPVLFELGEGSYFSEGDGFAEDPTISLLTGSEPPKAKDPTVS
CRX, sequence (O43186 whole entry): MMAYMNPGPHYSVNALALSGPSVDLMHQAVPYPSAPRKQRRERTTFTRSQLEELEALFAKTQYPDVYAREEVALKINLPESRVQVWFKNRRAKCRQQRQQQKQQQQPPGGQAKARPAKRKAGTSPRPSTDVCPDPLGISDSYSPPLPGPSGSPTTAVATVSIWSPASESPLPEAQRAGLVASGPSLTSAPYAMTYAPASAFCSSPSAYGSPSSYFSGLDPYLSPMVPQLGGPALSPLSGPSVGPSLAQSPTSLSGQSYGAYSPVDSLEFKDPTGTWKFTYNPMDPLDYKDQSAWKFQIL
ETV6, sequence (P41212 whole entry): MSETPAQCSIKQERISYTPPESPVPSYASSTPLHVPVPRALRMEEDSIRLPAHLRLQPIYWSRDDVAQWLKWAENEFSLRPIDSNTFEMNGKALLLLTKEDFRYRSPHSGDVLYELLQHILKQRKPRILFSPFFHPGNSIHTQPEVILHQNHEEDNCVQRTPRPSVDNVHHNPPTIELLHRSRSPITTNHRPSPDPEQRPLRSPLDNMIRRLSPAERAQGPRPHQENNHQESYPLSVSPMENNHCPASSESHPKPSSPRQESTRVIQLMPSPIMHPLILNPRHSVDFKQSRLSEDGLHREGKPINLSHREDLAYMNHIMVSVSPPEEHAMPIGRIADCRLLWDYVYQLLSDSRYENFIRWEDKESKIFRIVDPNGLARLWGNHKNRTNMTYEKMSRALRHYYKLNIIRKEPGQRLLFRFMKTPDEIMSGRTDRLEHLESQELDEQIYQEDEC
ETV5, sequence (P41161 whole entry): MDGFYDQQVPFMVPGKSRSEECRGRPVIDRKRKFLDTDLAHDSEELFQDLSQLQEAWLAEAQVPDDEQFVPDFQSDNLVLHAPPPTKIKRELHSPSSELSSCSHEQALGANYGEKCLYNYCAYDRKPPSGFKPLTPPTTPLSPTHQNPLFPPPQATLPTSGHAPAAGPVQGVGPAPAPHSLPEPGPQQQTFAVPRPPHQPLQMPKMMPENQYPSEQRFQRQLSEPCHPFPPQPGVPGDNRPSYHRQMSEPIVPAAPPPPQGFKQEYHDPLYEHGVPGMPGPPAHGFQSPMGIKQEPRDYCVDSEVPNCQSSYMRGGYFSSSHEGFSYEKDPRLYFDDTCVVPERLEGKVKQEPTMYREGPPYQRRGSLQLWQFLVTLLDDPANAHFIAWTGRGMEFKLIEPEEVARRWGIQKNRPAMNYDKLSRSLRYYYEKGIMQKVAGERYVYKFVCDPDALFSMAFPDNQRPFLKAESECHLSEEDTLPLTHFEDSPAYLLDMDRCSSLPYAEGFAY

With ATTGCA, the binding signal in the assay with FEV is 1.15 fold enrichment (6-mer frequency, TF over GST control); with ETV5 it was 1.17 fold enrichment (6-mer frequency, TF over GST control); with HSF1, 1.06 fold enrichment (6-mer frequency, TF over GST control); with SPIC, 1.1 fold enrichment (6-mer frequency, TF over GST control); with ELF4, 1.19 fold enrichment (6-mer frequency, TF over GST control); with ELK4 it was 1.28 fold enrichment (6-mer frequency, TF over GST control). Moreover, the binding signal with ETV2 was 1.31 fold enrichment (6-mer frequency, TF over GST control); with ELF3, 1.13 fold enrichment (6-mer frequency, TF over GST control); with CRX it was 1.11 fold enrichment (6-mer frequency, TF over GST control); with ETV1 it was 1.17 fold enrichment (6-mer frequency, TF over GST control); with ERF, 1.23 fold enrichment (6-mer frequency, TF over GST control); with ETV3L, 1.19 fold enrichment (6-mer frequency, TF over GST control). The binding signal with ETS2 was 1.15 fold enrichment (6-mer frequency, TF over GST control); in the assay with SPDEF, 1.18 fold enrichment (6-mer frequency, TF over GST control); with ETV7, 1.17 fold enrichment (6-mer frequency, TF over GST control); in the assay with ELF5, 1.16 fold enrichment (6-mer frequency, TF over GST control); in the assay with ETV3, 1.09 fold enrichment (6-mer frequency, TF over GST control); with ETV6, 1.21 fold enrichment (6-mer frequency, TF over GST control).
